From ChEMBL document CHEMBL1961873, “Compounds: GSK PKIS; Assays: Nanosyn kinase panel” (2012)
Several values for one entry are separate records, joined by “and”; a condition that tells them apart may be missing. Equal entries are not always repeated.

Assays:
[1] = target: High affinity nerve growth factor receptor (Homo sapiens) (UniProt P04629); details: at 1 µM;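 also: each value is the mean percent inhibition of TRKA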
[2] = target: BDNF/NT-3 growth factors receptor (Homo sapiens) (UniProt Q16620); details: at 0.1 µM
BDNF/NT-3 growth factors receptor (Homo sapiens), sequence (Q16620 32-822 limits assumed): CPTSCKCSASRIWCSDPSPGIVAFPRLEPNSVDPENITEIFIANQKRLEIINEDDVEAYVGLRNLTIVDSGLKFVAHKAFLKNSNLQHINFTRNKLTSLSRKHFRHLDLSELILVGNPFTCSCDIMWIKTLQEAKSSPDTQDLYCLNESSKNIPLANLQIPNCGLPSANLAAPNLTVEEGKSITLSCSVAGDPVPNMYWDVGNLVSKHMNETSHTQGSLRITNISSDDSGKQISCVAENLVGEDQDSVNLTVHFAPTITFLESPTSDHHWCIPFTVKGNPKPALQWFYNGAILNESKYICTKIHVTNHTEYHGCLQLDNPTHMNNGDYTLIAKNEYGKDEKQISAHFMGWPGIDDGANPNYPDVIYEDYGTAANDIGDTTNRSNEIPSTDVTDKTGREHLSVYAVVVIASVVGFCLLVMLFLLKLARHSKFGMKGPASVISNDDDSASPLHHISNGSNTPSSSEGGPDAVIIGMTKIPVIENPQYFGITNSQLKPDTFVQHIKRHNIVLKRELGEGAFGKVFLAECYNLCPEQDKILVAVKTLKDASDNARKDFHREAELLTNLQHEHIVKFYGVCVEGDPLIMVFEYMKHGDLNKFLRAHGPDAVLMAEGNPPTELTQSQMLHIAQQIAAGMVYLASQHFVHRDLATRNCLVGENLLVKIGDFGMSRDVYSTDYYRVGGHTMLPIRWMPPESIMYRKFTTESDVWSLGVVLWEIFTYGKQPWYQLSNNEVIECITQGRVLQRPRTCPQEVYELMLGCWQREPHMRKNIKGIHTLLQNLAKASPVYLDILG

[3] = target: BDNF/NT-3 growth factors receptor (Homo sapiens) (UniProt Q16620); details: at 1 µM
[4] = target: NT-3 growth factor receptor (Homo sapiens) (UniProt Q16288); details: at 0.1 µM
NT-3 growth factor receptor (Homo sapiens), sequence (Q16288 32-839 limits assumed): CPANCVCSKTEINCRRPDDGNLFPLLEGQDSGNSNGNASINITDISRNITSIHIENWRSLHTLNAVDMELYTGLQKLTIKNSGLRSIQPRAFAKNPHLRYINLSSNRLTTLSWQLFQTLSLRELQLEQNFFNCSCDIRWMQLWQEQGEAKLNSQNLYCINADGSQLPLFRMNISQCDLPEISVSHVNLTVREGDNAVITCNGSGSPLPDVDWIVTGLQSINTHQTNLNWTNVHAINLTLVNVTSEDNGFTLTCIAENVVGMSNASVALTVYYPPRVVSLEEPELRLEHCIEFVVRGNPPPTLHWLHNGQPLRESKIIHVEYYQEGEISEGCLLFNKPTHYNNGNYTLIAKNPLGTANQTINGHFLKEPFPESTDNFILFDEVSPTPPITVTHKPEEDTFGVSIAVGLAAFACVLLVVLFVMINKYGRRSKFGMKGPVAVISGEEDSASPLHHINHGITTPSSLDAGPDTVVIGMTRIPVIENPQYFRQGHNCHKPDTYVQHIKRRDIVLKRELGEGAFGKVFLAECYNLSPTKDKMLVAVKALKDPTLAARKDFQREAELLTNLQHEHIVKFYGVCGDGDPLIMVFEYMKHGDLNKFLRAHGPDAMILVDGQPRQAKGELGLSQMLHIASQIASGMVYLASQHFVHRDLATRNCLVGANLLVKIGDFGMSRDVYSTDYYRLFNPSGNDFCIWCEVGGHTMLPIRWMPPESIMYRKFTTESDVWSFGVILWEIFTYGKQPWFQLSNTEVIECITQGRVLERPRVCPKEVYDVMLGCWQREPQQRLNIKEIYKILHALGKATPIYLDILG

[5] = target: NT-3 growth factor receptor (Homo sapiens) (UniProt Q16288); details: at 1 µM
[6] = target: T1, Tyrosine-protein kinase TXK (Homo sapiens) (UniProt P42681); details: at 0.1 µM
T1 sequence (whole entry): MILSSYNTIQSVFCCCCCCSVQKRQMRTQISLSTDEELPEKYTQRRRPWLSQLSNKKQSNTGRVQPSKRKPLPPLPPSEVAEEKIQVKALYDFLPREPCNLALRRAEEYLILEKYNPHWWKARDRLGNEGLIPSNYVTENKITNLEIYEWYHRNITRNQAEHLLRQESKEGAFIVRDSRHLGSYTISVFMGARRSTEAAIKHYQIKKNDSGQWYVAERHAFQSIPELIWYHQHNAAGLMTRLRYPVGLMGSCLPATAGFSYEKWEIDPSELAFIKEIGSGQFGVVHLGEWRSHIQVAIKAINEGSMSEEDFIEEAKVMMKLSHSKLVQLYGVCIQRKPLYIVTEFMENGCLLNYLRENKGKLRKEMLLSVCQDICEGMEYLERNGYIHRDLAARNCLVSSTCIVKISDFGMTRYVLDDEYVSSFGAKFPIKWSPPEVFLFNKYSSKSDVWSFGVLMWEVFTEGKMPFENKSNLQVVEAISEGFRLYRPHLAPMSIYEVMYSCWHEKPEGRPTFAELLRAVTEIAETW

[7] = target: T1, Tyrosine-protein kinase TXK (Homo sapiens); details: at 1 µM
[8] = target: Non-receptor tyrosine-protein kinase TYK2 (Homo sapiens) (UniProt P29597); details: at 0.1 µM;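 also: each value is a mean of the inhibition readings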
Non-receptor tyrosine-protein kinase TYK2 (Homo sapiens), sequence (P29597 whole entry): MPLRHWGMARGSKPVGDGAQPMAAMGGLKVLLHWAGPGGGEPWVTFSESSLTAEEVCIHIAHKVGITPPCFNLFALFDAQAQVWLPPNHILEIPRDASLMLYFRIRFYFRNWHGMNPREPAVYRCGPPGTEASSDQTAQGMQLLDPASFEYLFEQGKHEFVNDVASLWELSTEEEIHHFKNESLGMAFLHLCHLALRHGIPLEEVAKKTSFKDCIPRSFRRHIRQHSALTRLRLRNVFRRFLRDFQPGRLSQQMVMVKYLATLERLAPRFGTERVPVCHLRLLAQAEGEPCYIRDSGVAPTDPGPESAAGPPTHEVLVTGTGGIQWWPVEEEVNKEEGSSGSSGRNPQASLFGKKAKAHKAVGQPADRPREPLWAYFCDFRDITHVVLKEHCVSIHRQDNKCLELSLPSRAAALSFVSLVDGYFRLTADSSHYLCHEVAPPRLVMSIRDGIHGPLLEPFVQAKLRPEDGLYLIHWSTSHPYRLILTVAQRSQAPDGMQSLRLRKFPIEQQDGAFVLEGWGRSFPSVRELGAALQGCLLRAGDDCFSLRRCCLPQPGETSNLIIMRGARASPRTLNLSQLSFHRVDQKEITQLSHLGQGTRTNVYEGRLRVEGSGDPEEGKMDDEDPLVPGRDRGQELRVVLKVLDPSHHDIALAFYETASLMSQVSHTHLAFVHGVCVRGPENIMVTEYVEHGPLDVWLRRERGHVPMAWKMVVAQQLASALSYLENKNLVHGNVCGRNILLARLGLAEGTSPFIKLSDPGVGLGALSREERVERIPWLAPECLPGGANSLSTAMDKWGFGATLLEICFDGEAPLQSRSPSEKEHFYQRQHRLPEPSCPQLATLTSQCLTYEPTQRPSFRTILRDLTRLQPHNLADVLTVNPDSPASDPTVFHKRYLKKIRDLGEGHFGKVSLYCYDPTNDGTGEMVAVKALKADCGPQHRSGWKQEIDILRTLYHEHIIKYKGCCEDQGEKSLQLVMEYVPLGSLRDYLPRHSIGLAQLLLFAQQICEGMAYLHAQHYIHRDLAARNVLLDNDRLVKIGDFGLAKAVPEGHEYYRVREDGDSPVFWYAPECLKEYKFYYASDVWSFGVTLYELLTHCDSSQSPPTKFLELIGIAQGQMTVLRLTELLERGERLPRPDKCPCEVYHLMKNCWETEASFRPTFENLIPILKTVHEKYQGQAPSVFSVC

[9] = target: T2, Dual specificity protein kinase TTK (Homo sapiens) (UniProt P33981); details: at 1 µM;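 also: reported figures are mean TTK inhibition at 1 µM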
T2 sequence (whole entry): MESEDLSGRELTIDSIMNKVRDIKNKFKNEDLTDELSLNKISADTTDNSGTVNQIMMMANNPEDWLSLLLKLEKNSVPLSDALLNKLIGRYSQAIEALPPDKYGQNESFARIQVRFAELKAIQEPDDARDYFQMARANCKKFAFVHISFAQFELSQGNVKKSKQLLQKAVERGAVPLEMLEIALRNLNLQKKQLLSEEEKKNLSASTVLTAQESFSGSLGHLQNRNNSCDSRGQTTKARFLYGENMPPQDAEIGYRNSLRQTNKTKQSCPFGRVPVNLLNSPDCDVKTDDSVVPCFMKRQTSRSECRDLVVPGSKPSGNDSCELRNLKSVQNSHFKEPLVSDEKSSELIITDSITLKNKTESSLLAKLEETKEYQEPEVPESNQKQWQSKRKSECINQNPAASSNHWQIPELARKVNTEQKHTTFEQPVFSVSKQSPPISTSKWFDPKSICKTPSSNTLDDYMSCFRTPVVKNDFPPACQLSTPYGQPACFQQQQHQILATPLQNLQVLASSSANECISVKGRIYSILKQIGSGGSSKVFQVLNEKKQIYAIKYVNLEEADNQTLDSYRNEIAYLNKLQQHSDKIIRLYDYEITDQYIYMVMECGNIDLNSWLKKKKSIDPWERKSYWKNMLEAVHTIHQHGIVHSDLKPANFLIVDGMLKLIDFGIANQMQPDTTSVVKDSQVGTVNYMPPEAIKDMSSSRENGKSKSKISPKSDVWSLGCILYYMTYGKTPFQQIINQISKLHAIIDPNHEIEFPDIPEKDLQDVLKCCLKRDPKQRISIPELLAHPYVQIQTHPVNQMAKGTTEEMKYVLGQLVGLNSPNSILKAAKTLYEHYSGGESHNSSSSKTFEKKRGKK

[10] = target: T3, Aurora kinase A (Homo sapiens) (UniProt O14965); details: at 0.1 µM
T3 sequence (whole entry): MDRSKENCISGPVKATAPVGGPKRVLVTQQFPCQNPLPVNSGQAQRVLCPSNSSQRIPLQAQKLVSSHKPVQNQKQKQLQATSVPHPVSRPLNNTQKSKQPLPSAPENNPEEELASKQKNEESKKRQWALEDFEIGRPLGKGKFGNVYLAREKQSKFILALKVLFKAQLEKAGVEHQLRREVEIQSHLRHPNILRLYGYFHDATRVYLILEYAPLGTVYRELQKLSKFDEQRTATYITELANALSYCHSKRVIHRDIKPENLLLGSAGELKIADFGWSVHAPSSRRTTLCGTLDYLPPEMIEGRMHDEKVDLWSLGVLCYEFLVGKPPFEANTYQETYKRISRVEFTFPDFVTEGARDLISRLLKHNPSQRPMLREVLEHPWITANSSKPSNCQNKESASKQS

[11] = target: T3, Aurora kinase A (Homo sapiens); details: at 1 µM
[12] = target: Aurora kinase B (Homo sapiens) (UniProt Q96GD4); details: at 0.1 µM
Aurora kinase B (Homo sapiens), sequence (Q96GD4 whole entry): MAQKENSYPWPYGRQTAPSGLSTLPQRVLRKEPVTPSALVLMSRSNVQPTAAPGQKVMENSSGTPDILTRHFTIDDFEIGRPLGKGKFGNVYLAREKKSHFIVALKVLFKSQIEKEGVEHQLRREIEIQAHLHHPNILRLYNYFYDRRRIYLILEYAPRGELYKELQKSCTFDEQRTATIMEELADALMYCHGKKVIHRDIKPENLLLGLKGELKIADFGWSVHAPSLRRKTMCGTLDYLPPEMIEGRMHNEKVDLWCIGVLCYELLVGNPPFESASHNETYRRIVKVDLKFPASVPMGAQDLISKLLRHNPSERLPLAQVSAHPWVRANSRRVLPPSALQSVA

[13] = target: Aurora kinase B (Homo sapiens) (UniProt Q96GD4); details: at 1 µM
[14] = target: T4, Aurora kinase C (Homo sapiens) (UniProt Q9UQB9); details: at 0.1 µM
T4 sequence (whole entry): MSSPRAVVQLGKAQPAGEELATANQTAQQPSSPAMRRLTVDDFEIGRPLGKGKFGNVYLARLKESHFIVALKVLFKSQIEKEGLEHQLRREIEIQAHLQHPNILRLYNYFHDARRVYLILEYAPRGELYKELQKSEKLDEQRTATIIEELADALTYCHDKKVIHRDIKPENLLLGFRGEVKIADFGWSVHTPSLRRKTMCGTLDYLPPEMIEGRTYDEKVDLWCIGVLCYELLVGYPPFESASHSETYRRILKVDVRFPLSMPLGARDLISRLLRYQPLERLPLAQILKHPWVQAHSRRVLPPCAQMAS

[15] = target: T4, Aurora kinase C (Homo sapiens); details: at 1 µM
[16] = target: Serine/threonine-protein kinase 10 (Homo sapiens) (UniProt O94804); details: at 0.1 µM
Serine/threonine-protein kinase 10 (Homo sapiens), sequence (O94804 whole entry, looked up): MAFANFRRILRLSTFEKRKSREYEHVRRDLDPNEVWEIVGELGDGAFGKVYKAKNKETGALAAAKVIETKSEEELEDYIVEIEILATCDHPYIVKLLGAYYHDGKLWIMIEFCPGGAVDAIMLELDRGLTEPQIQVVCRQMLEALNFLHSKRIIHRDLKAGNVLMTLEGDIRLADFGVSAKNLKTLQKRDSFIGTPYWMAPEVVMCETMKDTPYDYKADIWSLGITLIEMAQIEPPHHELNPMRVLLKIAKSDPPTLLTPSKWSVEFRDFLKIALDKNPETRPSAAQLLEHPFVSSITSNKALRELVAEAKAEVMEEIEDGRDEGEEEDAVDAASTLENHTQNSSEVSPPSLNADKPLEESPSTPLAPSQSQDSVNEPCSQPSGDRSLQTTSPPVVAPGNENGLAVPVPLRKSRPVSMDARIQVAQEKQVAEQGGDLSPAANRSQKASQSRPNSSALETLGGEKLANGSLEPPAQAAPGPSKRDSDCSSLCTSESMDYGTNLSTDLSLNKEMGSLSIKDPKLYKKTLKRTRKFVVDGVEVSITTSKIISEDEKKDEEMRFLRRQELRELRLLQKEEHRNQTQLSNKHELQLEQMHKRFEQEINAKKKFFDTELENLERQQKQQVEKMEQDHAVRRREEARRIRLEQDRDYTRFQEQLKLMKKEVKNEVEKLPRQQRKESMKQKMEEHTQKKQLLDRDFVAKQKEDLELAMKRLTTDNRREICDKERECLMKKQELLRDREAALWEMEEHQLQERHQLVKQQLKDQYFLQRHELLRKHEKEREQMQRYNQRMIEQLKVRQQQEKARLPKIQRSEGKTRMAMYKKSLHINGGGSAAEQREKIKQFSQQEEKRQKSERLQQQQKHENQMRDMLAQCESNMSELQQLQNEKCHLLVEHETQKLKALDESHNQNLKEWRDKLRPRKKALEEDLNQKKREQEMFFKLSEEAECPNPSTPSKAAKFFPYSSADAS

[17] = target: Serine/threonine-protein kinase 10 (Homo sapiens) (UniProt O94804); details: at 1 µM
[18] = target: T5, Mitogen-activated protein kinase kinase kinase kinase 2 (Homo sapiens) (UniProt Q12851); details: at 0.1 µM
T5 sequence (whole entry): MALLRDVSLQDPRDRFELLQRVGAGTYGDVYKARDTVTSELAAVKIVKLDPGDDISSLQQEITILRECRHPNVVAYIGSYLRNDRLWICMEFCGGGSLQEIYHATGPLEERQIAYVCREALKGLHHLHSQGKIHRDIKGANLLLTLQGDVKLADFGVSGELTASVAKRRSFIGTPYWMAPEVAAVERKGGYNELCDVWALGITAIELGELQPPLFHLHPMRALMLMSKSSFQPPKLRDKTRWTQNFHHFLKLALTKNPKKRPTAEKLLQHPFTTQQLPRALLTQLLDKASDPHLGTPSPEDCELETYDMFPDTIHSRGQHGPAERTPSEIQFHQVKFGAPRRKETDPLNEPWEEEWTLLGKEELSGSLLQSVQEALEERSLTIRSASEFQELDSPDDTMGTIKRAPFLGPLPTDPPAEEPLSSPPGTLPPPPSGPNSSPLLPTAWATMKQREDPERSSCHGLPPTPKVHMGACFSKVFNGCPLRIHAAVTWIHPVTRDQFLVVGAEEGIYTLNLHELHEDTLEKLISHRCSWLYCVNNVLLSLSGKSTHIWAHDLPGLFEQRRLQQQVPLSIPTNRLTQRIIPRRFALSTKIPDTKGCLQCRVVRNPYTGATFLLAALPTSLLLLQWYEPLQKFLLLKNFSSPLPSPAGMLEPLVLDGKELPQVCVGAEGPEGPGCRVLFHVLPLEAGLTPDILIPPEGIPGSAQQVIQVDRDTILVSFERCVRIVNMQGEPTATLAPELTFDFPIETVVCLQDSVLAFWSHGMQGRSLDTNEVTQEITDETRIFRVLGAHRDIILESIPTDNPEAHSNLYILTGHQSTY

[19] = target: T5, Mitogen-activated protein kinase kinase kinase kinase 2 (Homo sapiens); details: at 1 µM
[20] = target: Mitogen-activated protein kinase kinase kinase kinase 4 (Homo sapiens) (UniProt O95819); details: at 0.1 µM

High affinity nerve growth factor receptor (Homo sapiens), sequence (P04629 33-796 limits assumed): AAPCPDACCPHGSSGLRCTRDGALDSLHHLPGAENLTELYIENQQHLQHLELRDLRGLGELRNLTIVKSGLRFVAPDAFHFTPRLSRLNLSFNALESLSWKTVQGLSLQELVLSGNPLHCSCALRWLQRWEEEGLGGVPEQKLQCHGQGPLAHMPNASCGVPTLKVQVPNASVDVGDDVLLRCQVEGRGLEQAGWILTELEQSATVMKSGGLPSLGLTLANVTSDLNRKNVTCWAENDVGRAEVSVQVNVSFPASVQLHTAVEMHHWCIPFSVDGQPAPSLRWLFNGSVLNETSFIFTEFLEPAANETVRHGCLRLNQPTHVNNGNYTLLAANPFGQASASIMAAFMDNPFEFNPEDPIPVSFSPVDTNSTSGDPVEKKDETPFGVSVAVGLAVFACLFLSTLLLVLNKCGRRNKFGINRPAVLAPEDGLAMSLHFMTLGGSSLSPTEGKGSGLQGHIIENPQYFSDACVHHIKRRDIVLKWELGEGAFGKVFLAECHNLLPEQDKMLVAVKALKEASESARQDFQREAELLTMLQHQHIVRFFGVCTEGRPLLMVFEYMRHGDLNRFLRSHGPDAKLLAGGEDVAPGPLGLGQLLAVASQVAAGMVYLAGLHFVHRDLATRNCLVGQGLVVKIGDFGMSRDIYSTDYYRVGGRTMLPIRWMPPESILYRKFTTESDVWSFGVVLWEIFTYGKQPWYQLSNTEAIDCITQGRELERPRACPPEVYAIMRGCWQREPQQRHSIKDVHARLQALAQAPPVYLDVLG

SMILES | inhibition [1] | inhibition [2] | inhibition [3] | inhibition [4] | inhibition [5] | inhibition [6] | inhibition [7] | inhibition [8] | inhibition [9] | inhibition [10] | inhibition [11] | inhibition [12] | inhibition [13] | inhibition [14] | inhibition [15] | inhibition [16] | inhibition [17] | inhibition [18] | inhibition [19] | inhibition [20]
CS(=O)(=O)CCNCc1ccc(-c2ccc3ncnc(Nc4ccc(OCc5cccc(C(F)(F)F)c5)cc4)c3c2)o1 | 7.21% | 4.9% | 17.5% | 3% | 10.1% | 5.9% | 5.59% | -2.56% | 8.3% | 3.79% | 4.78% | 5.65% | 4.87% | 1.93% | 4.53% | 9.88% | 11.7% | -0.93% | 2.32% | 2.66%
COc1ccccc1-c1cc(/C=C2\C(=O)Nc3ncc(Br)cc32)cc(Br)c1O | 61.7% | 38.7% | 89.2% | 41.7% | 93.9% | 3.05% | 6.65% | -5.9% | 9.88% | 13.4% | 93% | 12.4% | 57.2% | 7.31% | 87.5% | 5.49% | 5.99% | 0.42% | 5.34% | 5.7%
CC1=C(C(=O)Nc2ccc3[nH]nc(C)c3c2)C(c2ccc(C(F)(F)F)cc2)CC(=O)N1 (stereo not given) | 3.25% | 1% | 3.58% | 2.43% | 6.4% | 3.55% | 6.06% | 0.25% | -0.26% | 17.9% | 88.3% | 7.45% | 45.7% | 7.71% | 78.2% | 2.01% | 4.46% | 0.76% | 3.74% | 4.23%
CNC(=O)c1sc(-n2cnc3cc(OC)c(OC)cc32)cc1OCc1ccccc1C(F)(F)F | 4.9% | 1.8% | 4.02% | 3.06% | 6.32% | 5.54% | 11.5% | -2.35% | 7.09% | 3.14% | 4.37% | 6.28% | 16.6% | 5.07% | 20.8% | 10.4% | 31.6% | 3.26% | 7.14% | 8.53%
COc1ccc(-c2nn3ncccc3c2-c2ccnc(Nc3ccc(F)c(F)c3)n2)cc1 | 3.36% | 2.76% | 8.32% | 2.73% | 4.85% | 2.4% | 5% | -2.09% | -0.7% | 2.87% | 28.5% | 4.36% | 14.3% | 1.75% | 6.44% | 7.15% | 23.5% | 2.1% | 1.49% | 8.56%
CN1CCC(n2cnc(-c3ccc(F)cc3)c2-c2ccnc(NCCO)n2)CC1 | 2.02% | 2.35% | 6.67% | 4.76% | 5.91% | 2.5% | 2.52% | -3.21% | 2.05% | 1.7% | 9.26% | 4.23% | 4.96% | 1.22% | -3.16% | 4.56% | 8.57% | 1.01% | 1.59% | 7.52%
Cc1cc(O)cc(C)c1/C=C/c1cncc(C(=O)OC(C)(C)C)c1 | 2.95% | 2.88% | 5.2% | 2.87% | 5.85% | 8.06% | 36.9% | -0.75% | 4.42% | 2.02% | 14.9% | 3.41% | 6.42% | 0.94% | -1.91% | 5.45% | 17.5% | 2.5% | 7.97% | 7.27%
CC(C)c1ccc(-c2cc(-c3c[nH]nc3-c3ccccn3)ccn2)cc1 | 2.9% | 0.33% | 2.07% | 0.32% | 1.76% | 2.1% | 2.05% | 0.66% | 11.3% | 1.03% | 3.72% | 0.9% | 5.53% | 1.22% | -0.07% | 0.88% | 0.62% | 1.5% | 3.27% | 10.9%
OCCCNc1nccc(-c2c(-c3ccc(F)cc3)nn3cc(C(F)(F)F)ccc23)n1 | 1.07% | 1.2% | 1.1% | 2.9% | 2.72% | 4.77% | 6.39% | -6.14% | 4.7% | 0.87% | 7.6% | 3.85% | 9.08% | 0.36% | 2.19% | 6.36% | 8.12% | 0.6% | 3.51% | 5.34%
Nc1nccc(-c2c(-c3ccc(F)cc3)ncn2C2CCNCC2)n1 | -2.46% and 2.61% | -1.2% and 0.85% | -0.92% and 0.76% | -2.82% and 1.09% | -1.78% and 1.96% | -1.02% and 1.02% | -0.81% and 3.65% | 0.9% and -0.21% | -1.76% and -0.14% | -4.27% and 0.74% | 2.76% and 3.22% | -5.29% and 2.13% | -0.57% and 3.55% | -7.14% and -0.01% | -5.53% and -3.08% | -0.78% and 0.07% | 4.14% and -0.32% | -0.37% and 2% | 4.6% and 3.83% | -1.38% and 3.46%
CNC(=O)c1cncc(/C=C/c2ccccc2C)c1 | 1.73% | 2.61% | 4.3% | 3.82% | 5.34% | 6.85% | 24.5% | -2.79% | 11.7% | 1.35% | 9.59% | 3.77% | -0.01% | 2.1% | -3.67% | 6.73% | 9.43% | 0.94% | 2.16% | 8.34%
Cc1ccc(-c2cc3c(NC(=O)C4CC4)ncnc3o2)cc1 | 1.15% | 1.73% | 4.58% | 2.91% | 4.4% | 3.92% | 8.76% | -1.91% | 10.2% | 3.75% | 15.8% | 5.78% | 17.5% | 2.4% | 19.2% | 2.34% | 15.1% | 0.9% | 2.12% | 6.07%
CS(=O)(=O)CCNCc1ccoc1-c1ccc2ncnc(Nc3ccc(OCc4ccccc4)cc3)c2c1 | 1.88% | 1.72% | 4.41% | 2.02% | 1.74% | 0.41% | 1.96% | 1.14% | 5.58% | 3.55% | 5.63% | 0.11% | 8.33% | 3.25% | 9.46% | -0.07% | 3.99% | 1.72% | 1.42% | 0.34%
